Here are results for 19 molecules from PubChem BioAssay (NCATS).

Results filed as inconclusive are left out. The source made the active and inactive calls. Calls come from the whole dose curve; as a rule, active = well fitted cell-killing curve with a large enough effect; inconclusive = small, poorly fitted or top-dose-only effect; inactive = no such curve, though single readings can be large or run the other way.
% is set by controls: 0 for no effect and ±100 for the full control effect; potency is the fitted concentration of half-maximal effect.

The experiment in a line: qHTS of pediatric cancer cell lines to identify multiple opportunities for drug repurposing: Primary screen for SK-N-SH cells (AID 1347098).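 For activity change, negative = cytotoxic: DMSO served as neutral control and bortezomib at 2.3 µM as positive control.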 Note: nearly all actives have a fitted effect of over 65% in size. Particulars: SK-N-SH viability, CellTiter-Glo luminescence, 48 h; series mostly up to 57 µM; activity change, negative = cytotoxic: at the top concentration. Summed up: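 Cells (500-1,000/well) rested 5 h, then received compounds for 48 h; metabolically active cells were measured by CellTiter-Glo luminescence. Final concentrations spanned up to 46 µM (MIPE, 11-point) or 0.59 nM-46 µM (NPC, 8-point) in primary screens, 11-point in follow-ups.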
As for `CCCCCCCCCCCCCCC[C@H](O)[C@@H](N)CO`, the “activity change, negative = cytotoxic” value is -14.6% (inactive).

Take `Cc1c(-c2ccccc2)oc2c(C(=O)OCCN3CCCCC3)cccc2c1=O`: the “activity change, negative = cytotoxic” value is 6.79% (inactive).

In the case of `CCN1CCN(C(=O)N[C@@H](C(=O)N[C@@H]2C(=O)N3C(C(=O)O)=C(CSc4nnnn4C)CS[C@H]23)c2ccc(O)cc2)C(=O)C1=O`, the “activity change, negative = cytotoxic” value is -16.2% (inactive). Take `COc1ccc(C(=O)c2ccccc2)c(O)c1`: the “activity change, negative = cytotoxic” value is -23.4% (inactive). On the same count and under the same terms, the result for `CC(C)[N+](C)(C)CC(O)COc1cccc2ccccc12` (centres undefined) reads -12.7% (inactive). Still for that read-out and setting: next, `OCCOCCN1CCN(C2=Nc3ccccc3Sc3ccccc32)CC1`: -14.2% (inactive). With `CCCCCCCCOc1ccc(C(=O)c2ccccc2)c(O)c1`, the “activity change, negative = cytotoxic” value was 1.03% (inactive).

As for `O=C1C(CCS(=O)c2ccccc2)C(=O)N(c2ccccc2)N1c1ccccc1` (centres undefined), the “activity change, negative = cytotoxic” value is -6.2% (inactive). For `CN1CCC[C@@H]1CCO[C@](C)(c1ccccc1)c1ccc(Cl)cc1`, the Potency is 15.4 µM (active). Turning to `O=C1OC(CN2CCOCC2)CN1/N=C/c1ccc([N+](=O)[O-])o1` (centres undefined), the “activity change, negative = cytotoxic” value was 5.48% (inactive). For `CCCCN=C(N)N=C(N)N`, the “activity change, negative = cytotoxic” value is -12.4% (inactive).

Take `CC1CCc2c(N3CCC(O)CC3)c(F)cc3c(=O)c(C(=O)O)cn1c23` (centres undefined): the “activity change, negative = cytotoxic” value was -0.724% (inactive). On the same count and under the same terms, the result for `Cc1ncc(CO)c(C=O)c1O` reads -0.402% (inactive); that for `COc1ccc2c(c1)c1c3n2CCN(C)C3=NCC1`, -16.7% (inactive); that for `O=C(Nc1cccc(C2=NCCN2)c1)Nc1cccc(C2=NCCN2)c1`, 6.91% [at 20 µM] (inactive). Consider `O=C(NC1CCN(CCc2c[nH]c3ccccc23)CC1)c1ccccc1`, for which the “activity change, negative = cytotoxic” value is -17.6% (inactive). The same measure, in the same setting: next, `CCCCCCCCCCCCCCCC(=O)O`: 2.14% (inactive). With `CC(C)n1c(/C=C/[C@@H](O)C[C@@H](O)CC(=O)O)c(-c2ccc(F)cc2)c2ccccc21`, the Potency is 3.44 µM (active). Take `Cc1cc(CC(=O)O)c(C)n1-c1ccc(Cl)cc1`: the “activity change, negative = cytotoxic” value was -21% (inactive).
